# Source: PubChem BioAssay
# The source made the active and inactive calls. Cut-off read from the data, not from the text of the source: active = inhibition above about 28%; inactive = the rest.
# Assay: StAR promoter reporter inhibitors, counter-screen for LRH-1 inverse agonist project, cell-based, luminescence, high throughput (AID 651611)
# Details: StAR promoter luciferase reporter counterscreen, at 3.6 µM, stronger effect = higher value
row,SMILES,inhibition
1,COc1ccc(CCNC(=O)CN2C(=O)C3(OCCCO3)c3ccccc32)cc1OC,11.2% (inactive)
2,CC(=O)Nc1ccc(NC(=O)COC(=O)c2c(C)nn(-c3ccccc3)c2C)cc1,10.2% (inactive)
3,CCCOc1ccc(N)cc1N,11.1% (inactive)
4,C=CC(=O)Nc1cccc(Oc2ncnc3[nH]cc(-c4cnc5ccccc5c4)c23)c1,27.3% (inactive)
5,CC1CCCC(C)N1C(=O)COC(=O)CCC1CCCC1 (stereo unspecified),3.25% (inactive)
6,COc1cccc(C2c3cc4c(cc3OC(N3CCOCC3)C2C)OCO4)c1O (stereo unspecified),11.7% (inactive)
7,O=C(Nc1ccccc1C(=O)NCCCn1ccnc1)c1ccccc1,14.8% (inactive)
8,O=C(Nc1ccc2[nH]c(=O)[nH]c2c1)c1ccc([N+](=O)[O-])o1,7.96% (inactive)
9,O=C(CSc1nc2ccc(F)cc2c(=O)n1-c1ccccc1)Nc1ccc2c(c1)CCC2,-3.68% (inactive)
10,Cc1cc(=O)oc2c(C)c(OCC(=O)NC3CC(C)(C)NC(C)(C)C3)ccc12,-1.6% (inactive)
11,O=C(COC(=O)C1CCCCC1)NCCc1ccccc1,3.93% (inactive)
12,O=C(NCc1ccc2c(c1)OCO2)c1cc([N+](=O)[O-])ccc1N1CCCCC1,44.1% (active)
13,COc1ccc(OC)c(C2C3=C(COC3=O)Nc3cc4c(cc32)OCO4)c1 (stereo unspecified),57.4% (active)
14,O=C1CCN(CCCN2CCC(=O)N(Cc3ccccc3)C2=S)C(=S)N1Cc1ccccc1,-8.81% (inactive)
15,O=C(COC(=O)c1ccc(S(=O)(=O)N2CCCC2)cc1)Nc1ccc(N2CCOCC2)cc1,18.1% (inactive)
16,S=C(Nc1cccnc1)Nc1cccc2cnccc12,9.29% (inactive)
17,COc1ccc(CCNC(=O)CSc2nc3[nH]c(=O)cc(O)c3s2)cc1,17.6% (inactive)
18,O=C1CCc2cc(OCCCCc3nnnn3C3CCCCC3)ccc2N1,12.9% (inactive)
19,CN(C)S(=O)(=O)c1cccc(CSCc2cccc(S(=O)(=O)N(C)C)c2)c1,7.72% (inactive)
20,COc1cccc2c1C1COC3C4CC(C(=O)O)C(C(C2)N13)N4C (stereo unspecified),29.8% (active)
21,COc1ccc(CCNC(=O)CSc2nnc(CNC(=O)c3cccs3)o2)cc1OC,4.32% (inactive)
22,CCOc1ccc(C(C)=O)cc1COC(=O)c1cc([N+](=O)[O-])ccc1N1CCOCC1,15.1% (inactive)
23,Cc1ccc(C2CC(C(F)(F)F)n3nc(C(=O)NCc4ccco4)cc3N2)cc1 (stereo unspecified),0.64% (inactive)
24,COc1cc(OC)cc(-c2oc3cccnc3c2C#CCCO)c1,2.16% (inactive)
25,COc1ccc(/C=N/n2c(SC)nnc2-c2ccccc2)c(OC)c1OC,53.5% (active)
26,COc1ccc(CCNC(=O)CSc2nc3[nH]ncc3c(=O)n2-c2ccccc2Br)cc1OC,5.86% (inactive)
